Inconclusive results are not listed. Calls of active or inactive are those of the source. Unless noted, calls come from the whole dose curve; as a rule, active = well fitted curve in either direction with a large enough effect (not every such curve was filed as active); inconclusive = small, poorly fitted or top-dose-only effect, or another doubt; inactive = flat fitted curve, though single readings scatter.
Legend:
[1] = target: Lysosomal acid glucosylceramidase (Homo sapiens) (UniProt P04062); experiment: Glucocerebrosidase-p2 (AID 348; in the data active = potency below about 10 µM; note: potency is the fitted concentration of half-maximal effect); conditions: purified GBA, blue fluorogenic substrate, 40 min
Method in brief: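 Compounds titrated from 0.6 nM upwards against 0.2 nM enzyme in pH 5.9 citric acid/KH2PO4, taurocholate, tween-20; blue fluorogenic substrate 80 uM, 40 min room temperature, stopped and read Ex 365/Em 440 for AC50.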

[2] = AP1 Signaling Pathway (AID 357); conditions: ME-180 AP-1-bla reporter, EGF-induced, beta-lactamase ratio, 5 h; at 7.69 µM (top of the series) unless noted; note: % is set by controls: 0 for no effect and ±100 for the full control effect
Method in brief: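 ME-180 cells with beta-lactamase reporter under AP-1 response element, stimulated with EC50 EGF; compounds tested in titration series, 5 h at 37 °C. CCF4 substrate added 2.5 h at room temperature; 460/530 nm emission ratio gave %activity and AC50.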

[3] = target: Glucocorticoid receptor (Homo sapiens) (UniProt P04150); experiment: GR-GFP Redistribution (AID 450;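 active = compounds whose dose series gives a full or clear partial fitted curve of increased nuclear translocation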; note: potency is the fitted concentration of half-maximal effect); conditions: U2OS GR-GFP nuclear translocation, laser cytometry, 2 h
[4] = target: Glucocorticoid receptor (Homo sapiens) (UniProt P04150); experiment: GR-EFC Redistribution (AID 451; calls by dose curve; note: potency is the fitted concentration of half-maximal effect); conditions: CHO-K1 GR-EFC translocation, beta-gal luminescence, 2 h
Method in brief: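 CHO-K1 cells expressing nuclear EA and GR-ED fragments of b-gal; compounds titrated up to 46 uM final, 2 h at 37 C. GR nuclear translocation read as complemented b-gal luminescence after 1 h RT detection.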

[5] = target: Mitogen-activated protein kinase 10 (Mus musculus) (UniProt Q61831); experiment: JNK3 AlphaScreen Assay (AID 530); conditions: JNK3 lysate, c-Jun phosphorylation; series mostly up to 57.1 µM;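 note: kinase came from lysate of stimulated human HepG2 cells; signal reports phosphorylation of biotinylated GST-cJun 1-79 at Ser73 with 10 µM ATP; % is set by controls: 0 for no effect and ±100 for the full control effect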
Method in brief: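 Pre-activated (IL-1β/TNFα) JNK3 in HepG2 lysates phosphorylates biotin-GST-cJun(1-79), 10 uM ATP; anti-phospho-cJun(Ser73) AlphaScreen read at room temperature, pH 7.6 Tris buffer. Compounds pre-incubated 15 min as titrations.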

[6] = target: Cytochrome P450 3A4 (Homo sapiens) (UniProt P08684); experiment: qHTS Assay for Activators of Cytochrome P450 3A4 (AID 885; active = well fitted curve in the direction sought with a large enough effect; an effect the other way counts as inactive or inconclusive; note: nearly all actives have a fitted effect of over 65% in size); conditions: recombinant CYP3A4, Luciferin-PPXE luminescence, 60 min; series mostly up to 57.1 µM
Method in brief: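 20nM CYP3A4 + 25uM Luciferin-PPXE (=KM), 200mM KPO4; cpd 10 min RT; NADPH regen, 60 min RT; stop w/ detection buffer, 20 min; luminescence. Normalized to 57 uM ketoconazole.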

[7] = target: Cytochrome P450 2C19 (Homo sapiens) (UniProt P33261); experiment: qHTS Assay for Inhibitors and Substrates of Cytochrome P450 2C19 (AID 899; active = well fitted curve in the direction sought with a large enough effect; an effect the other way counts as inactive or inconclusive; note: potency is the fitted concentration of half-maximal effect; nearly all actives have a fitted effect of over 60% in size); conditions: recombinant CYP2C19, luciferin-H EGE luminescence; series mostly up to 57.1 µM
Method in brief: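 Signal comes from luciferase acting on luciferin released by CYP2C19-mediated hydroxylation of Luciferin-H EGE, 10uM (KM). Assay mix: 5nM enzyme, 50mM KPO4; 60 min at 37C with NADPH regeneration. Data normalized against 57uM ketoconazole.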

[8] = Confirmation and Secondary Assay for Modulators of Hemoglobin Beta Chain Splicing at IVS2 654 locus (AID 910; active = well fitted curve in the direction sought with a large enough effect; an effect the other way counts as inactive or inconclusive;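 note: HeLa cells stably carrying EGFP split by mutant beta-globin IVS2-654 intron; % of control where 0% means no effect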); conditions: HeLa EGFP-654 splicing reporter, GFP fluorescence, 48 h; series mostly up to 38.3 µM
Method in brief: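 HeLa cells stably expressing EGFP interrupted by β-globin IVS2-654 intron, seeded overnight in Opti-MEM/2% FCS, then treated 2 days at 37 °C. Restored splicing read as total peak GFP intensity per well by laser scanning cytometry (488 nm excitation, 500–520 nm emission); 500 nM antisense PNA as control.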

[9] = qHTS Assay for Identification of Small Molecule Agonists for Hypoxia Response Element Signaling Pathway (AID 914; active = well fitted activation curve with a large enough effect in the signal ratio, with a control signal flat, not every such curve was filed as active; the % refers to the signal ratio; note: potency is the fitted concentration of half-maximal effect; for activation: % of control where 0% means no effect); conditions: ME-180 HRE-bla reporter, beta-lactamase ratio, CoCl2, 17 h; activation: stronger effect = higher value
Method in brief: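 HRE-bla ME-180 cells with beta-lactamase reporter under hypoxia response element, compounds with EC50 CoCl2 for 17 hours at 37 C. CCF4 substrate, 460nm/530nm emission ratio gave %Activity; AC50 from titration series.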

[10] = Confirmation and Secondary Assay for Modulators of Hemoglobin Beta Chain Splicing at IVS2 705 locus (AID 930; active = well fitted curve in the direction sought with a large enough effect; an effect the other way counts as inactive or inconclusive;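 note: HeLa cells stably expressing the EGFP-705 splicing reporter; GFP fluorescence per well restored by corrected splicing of the IVS2-705 intron in EGFP; % of control where 0% means no effect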); conditions: HeLa EGFP-705 splicing reporter, GFP fluorescence, 48 h; series mostly up to 38.3 µM
Method in brief: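 HeLa cells stably carrying EGFP interrupted by mutant beta-globin intron 2 (IVS2-705) treated 2 days at 37C with compound; 500 nM antisense PNA as control. Correct splicing read as total peak GFP intensity per well by laser-scanning cytometry.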

[11] = qHTS Assay for Lipid Storage Modulators (AID 1519; calls by dose curve); conditions: Drosophila S3 cells, BODIPY lipid droplet/cell ratio, laser cytometry, cells loaded with oleic acid; for activity change, negative = inhibition: at 57.5 µM (top of the series)
Method in brief: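 Cells seeded at 5,000 per well were treated with compounds over a concentration series and loaded with oleic acid (400 uM, as added). Lipid droplet fluorescence (488 nm excitation, 500-530 nm channel) was read by laser-scanning cytometry and normalized to 20 uM Triacsin C.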

[12] = Stat Signaling Pathway (AID 446); conditions: ME-180 SIE beta-lactamase reporter, IL-6 stimulated, 5 h; at 7.69 µM (top of the series) unless noted;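 note: ME-180 cervical cancer cells given 40 pM IL-6 alongside compound; SIE-controlled beta-lactamase reporter measured as 460/530 nm FRET emission ratio; % is set by controls: 0 for no effect and ±100 for the full control effect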
Method in brief: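 ME-180 SIE-bla cells; overnight plating; cpd + IL-6 40 pM, 5 h, 37 C; LiveBLAzer 2.5 h RT; 460/530 nm emission ratio. Normalized to 300 pM IL-6 and 125 nM JAK inhibitor controls.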

[13] = target: 3',5'-cyclic-AMP phosphodiesterase 4B (Homo sapiens) (UniProt Q07343); experiment: qHTS Assay for Inhibitors of PDE-IV (AID 607; active = well fitted activation curve with a large enough effect in the main read-out, with a control signal flat, not every such curve was filed as active; note: % of control where 0% means no effect); conditions: HEK293 ACTOne CNG channel cells, membrane potential fluorescence; series mostly up to 22.9 µM
Method in brief: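 ACTOne HEK293 cells carry a modified cAMP-gated CNG channel and express endogenous PDE4; plated 1000 cells/well, compounds up to 22.9 uM final. Membrane-potential dye fluorescence (ex 535/em 590) was read; parental cells received 10 uM forskolin + 100 uM RO 20-1724.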

[14] = NFAT Signaling Pathway (AID 444); conditions: Jurkat NFAT-bla M1, carbachol, beta-lactamase ratio, 5 h; at 7.69 µM (top of the series) unless noted;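 note: carbachol stimulus at about its EC50 of 1 µM final; % is set by controls: 0 for no effect and ±100 for the full control effect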
Method in brief: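 Jurkat cells with NFAT-driven β-lactamase reporter and co-expressed M1 receptor, stimulated with carbachol (final 1 uM, ~EC50), compound titration, 5 h at 37 °C. CCF4 loaded 1 h at RT; 460/530 nm ratio gave %activity and AC50.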

[15] = target: Ubiquitin carboxyl-terminal hydrolase 1 (Homo sapiens) (UniProt O94782); experiment: Inhibitors of USP1/UAF1: Pilot qHTS (AID 504865; active = well fitted curve in the direction sought with a large enough effect; an effect the other way counts as inactive or inconclusive;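 note: rhodamine fluorescence freed from ubiquitin-rhodamine substrate followed over time; top concentration of the series differs between compounds; % is set by controls: 0 for no effect and ±100 for the full control effect; nearly all actives have a fitted effect of over 35% in size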); conditions: purified USP1/UAF1, Ub-rhodamine cleavage fluorescence; series mostly up to 54.9 µM
Method in brief: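 USP1/UAF1 complex at 1 nM preincubated 15 min at room temperature with compound, then Ub-Rho substrate added at 150 nM final. Fluorescence (480/540 nm) read kinetically in 50 mM HEPES pH 7.8, 0.5 mM EDTA, 1 mM TCEP, 0.1 mg/ml BSA, 0.01% Tween-20.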

[16] = measured here: cell count channel max response
[17] = measured here: lipid channel max response

Chain of Lysosomal acid glucosylceramidase (Homo sapiens) (P04062 whole entry, looked up): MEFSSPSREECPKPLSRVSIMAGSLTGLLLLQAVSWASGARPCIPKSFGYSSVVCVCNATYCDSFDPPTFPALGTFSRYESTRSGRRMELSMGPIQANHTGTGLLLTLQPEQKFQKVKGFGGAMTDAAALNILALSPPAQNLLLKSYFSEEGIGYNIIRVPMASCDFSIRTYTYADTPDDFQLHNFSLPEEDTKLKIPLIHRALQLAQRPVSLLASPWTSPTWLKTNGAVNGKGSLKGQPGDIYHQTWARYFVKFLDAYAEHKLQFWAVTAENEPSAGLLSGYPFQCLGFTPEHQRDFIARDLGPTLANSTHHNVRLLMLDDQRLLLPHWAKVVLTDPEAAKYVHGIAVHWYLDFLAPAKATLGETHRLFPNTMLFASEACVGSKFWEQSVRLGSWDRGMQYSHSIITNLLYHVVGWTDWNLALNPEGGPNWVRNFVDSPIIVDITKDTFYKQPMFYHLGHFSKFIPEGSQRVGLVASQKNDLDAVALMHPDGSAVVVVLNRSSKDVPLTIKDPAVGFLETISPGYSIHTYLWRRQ
Chain of Cytochrome P450 3A4 (Homo sapiens) (P08684 whole entry, looked up): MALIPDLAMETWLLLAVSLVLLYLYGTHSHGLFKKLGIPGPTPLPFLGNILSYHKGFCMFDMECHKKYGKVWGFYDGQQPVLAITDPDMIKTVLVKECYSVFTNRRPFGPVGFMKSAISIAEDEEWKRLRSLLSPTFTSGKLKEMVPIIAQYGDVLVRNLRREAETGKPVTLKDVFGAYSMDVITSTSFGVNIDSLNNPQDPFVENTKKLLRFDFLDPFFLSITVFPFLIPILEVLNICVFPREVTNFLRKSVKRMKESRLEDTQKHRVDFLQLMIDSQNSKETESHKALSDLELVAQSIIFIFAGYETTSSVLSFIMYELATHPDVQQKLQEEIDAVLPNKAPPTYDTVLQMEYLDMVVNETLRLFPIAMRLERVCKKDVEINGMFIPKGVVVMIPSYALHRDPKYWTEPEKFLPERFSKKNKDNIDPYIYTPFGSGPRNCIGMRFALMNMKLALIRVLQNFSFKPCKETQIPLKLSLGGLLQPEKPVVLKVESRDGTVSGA
Chain of 3',5'-cyclic-AMP phosphodiesterase 4B (Homo sapiens) (Q07343 whole entry, looked up): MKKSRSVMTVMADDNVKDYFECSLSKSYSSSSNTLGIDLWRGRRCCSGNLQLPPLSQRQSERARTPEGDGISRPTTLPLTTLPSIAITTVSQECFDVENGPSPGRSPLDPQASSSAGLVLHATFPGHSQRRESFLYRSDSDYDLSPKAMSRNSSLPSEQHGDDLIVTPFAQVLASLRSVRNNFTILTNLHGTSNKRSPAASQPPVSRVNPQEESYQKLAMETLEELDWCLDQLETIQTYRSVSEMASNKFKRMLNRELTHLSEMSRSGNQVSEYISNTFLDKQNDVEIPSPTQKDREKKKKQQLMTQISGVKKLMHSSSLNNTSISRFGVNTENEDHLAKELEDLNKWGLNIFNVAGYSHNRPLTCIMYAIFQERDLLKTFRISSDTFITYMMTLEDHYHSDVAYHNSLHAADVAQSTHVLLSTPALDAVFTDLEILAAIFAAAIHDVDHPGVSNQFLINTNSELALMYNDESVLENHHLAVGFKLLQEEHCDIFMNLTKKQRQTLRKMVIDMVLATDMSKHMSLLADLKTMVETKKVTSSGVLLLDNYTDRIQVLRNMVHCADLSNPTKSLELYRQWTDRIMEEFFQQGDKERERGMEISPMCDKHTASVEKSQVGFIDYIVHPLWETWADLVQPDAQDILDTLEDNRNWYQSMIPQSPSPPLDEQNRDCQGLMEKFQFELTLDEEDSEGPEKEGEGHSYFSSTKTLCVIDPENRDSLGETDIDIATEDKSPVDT
Chain of Glucocorticoid receptor (Homo sapiens) (P04150 whole entry, looked up, the tested form may be a part): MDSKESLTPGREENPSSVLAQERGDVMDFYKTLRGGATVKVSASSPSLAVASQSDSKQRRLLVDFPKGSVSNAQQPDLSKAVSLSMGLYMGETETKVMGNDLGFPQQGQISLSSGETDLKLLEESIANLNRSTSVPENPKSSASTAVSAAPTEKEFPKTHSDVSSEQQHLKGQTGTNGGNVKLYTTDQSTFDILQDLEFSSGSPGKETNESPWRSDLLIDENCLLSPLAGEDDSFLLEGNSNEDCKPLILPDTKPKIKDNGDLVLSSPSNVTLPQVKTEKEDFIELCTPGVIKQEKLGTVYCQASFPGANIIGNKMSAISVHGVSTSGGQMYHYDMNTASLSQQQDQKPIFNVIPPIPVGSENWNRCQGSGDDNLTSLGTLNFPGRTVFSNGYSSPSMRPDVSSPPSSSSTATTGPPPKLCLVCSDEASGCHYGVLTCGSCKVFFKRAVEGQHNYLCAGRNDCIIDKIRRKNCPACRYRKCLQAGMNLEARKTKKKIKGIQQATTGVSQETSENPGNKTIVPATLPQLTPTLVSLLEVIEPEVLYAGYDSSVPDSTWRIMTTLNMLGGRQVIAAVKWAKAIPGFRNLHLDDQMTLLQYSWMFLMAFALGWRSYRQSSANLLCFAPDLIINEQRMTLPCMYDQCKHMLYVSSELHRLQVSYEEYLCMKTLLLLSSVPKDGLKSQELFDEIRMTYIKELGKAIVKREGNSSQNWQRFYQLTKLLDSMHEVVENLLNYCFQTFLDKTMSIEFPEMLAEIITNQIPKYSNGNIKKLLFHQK
Chain of Ubiquitin carboxyl-terminal hydrolase 1 (Homo sapiens) (O94782 whole entry, looked up): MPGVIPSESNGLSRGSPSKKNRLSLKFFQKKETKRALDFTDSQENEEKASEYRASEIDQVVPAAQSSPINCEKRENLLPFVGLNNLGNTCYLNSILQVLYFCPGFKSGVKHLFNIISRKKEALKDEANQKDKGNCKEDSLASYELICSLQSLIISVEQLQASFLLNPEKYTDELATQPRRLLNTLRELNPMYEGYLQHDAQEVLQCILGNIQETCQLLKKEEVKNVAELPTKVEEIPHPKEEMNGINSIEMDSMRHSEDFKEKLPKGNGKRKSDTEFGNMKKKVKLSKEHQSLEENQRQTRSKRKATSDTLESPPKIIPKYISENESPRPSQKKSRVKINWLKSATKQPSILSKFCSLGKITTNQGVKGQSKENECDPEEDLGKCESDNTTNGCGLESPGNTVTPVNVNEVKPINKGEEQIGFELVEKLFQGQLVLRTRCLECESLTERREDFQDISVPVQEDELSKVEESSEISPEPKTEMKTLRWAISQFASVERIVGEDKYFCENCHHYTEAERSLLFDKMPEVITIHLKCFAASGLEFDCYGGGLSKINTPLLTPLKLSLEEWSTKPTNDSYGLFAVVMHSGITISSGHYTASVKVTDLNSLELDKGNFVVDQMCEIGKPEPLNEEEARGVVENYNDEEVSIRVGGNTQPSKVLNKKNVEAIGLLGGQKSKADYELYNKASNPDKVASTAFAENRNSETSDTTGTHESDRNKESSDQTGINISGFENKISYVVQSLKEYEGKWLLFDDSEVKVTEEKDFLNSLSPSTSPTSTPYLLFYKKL
Chain of Cytochrome P450 2C19 (Homo sapiens) (P33261 whole entry, looked up): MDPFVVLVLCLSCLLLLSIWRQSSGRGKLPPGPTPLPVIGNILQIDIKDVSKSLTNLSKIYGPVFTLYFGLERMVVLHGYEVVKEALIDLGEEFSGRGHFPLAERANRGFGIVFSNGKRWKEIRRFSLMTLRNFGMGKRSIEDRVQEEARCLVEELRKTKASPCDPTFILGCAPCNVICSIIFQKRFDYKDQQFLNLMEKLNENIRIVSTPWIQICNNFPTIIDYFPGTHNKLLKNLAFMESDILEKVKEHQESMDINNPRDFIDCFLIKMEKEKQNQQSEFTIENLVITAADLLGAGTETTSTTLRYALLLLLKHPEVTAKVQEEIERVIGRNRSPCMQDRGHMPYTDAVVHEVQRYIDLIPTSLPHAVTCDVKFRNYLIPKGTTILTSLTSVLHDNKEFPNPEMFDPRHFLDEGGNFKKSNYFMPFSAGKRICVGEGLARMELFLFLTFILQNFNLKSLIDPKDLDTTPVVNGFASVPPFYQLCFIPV

Cc1noc(C)c1-c1ccc2ncnc(NCc3ccccc3)c2c1
inactive: Potency [1] > 11.4 µM | activity change, negative = inhibition [2] 21.4% | Potency [3] > 46 µM | Potency [4] > 46 µM | Potency [5] | Potency [6] | Potency [8] | outcome [10] | activity change, negative = inhibition [11] -0.127%
-0.875%: max response [11, 16]
active: Potency [7] 7.94 µM | Potency [9] 3.16 µM
-2.04%: max response [11, 17]

O=C(c1cnccn1)N1CCC2(CC1)CN(c1ncccn1)C2
15.3%: max response [11, 17]
inactive: Potency [1] > 11.4 µM | activity change, negative = inhibition [2] -12.2% | activity, negative = inhibition [12] 21.6% | Potency [4] > 46 µM | Potency [5] | Potency [13] | activity change, negative = inhibition [11] 6.01%
6.2%: max response [11, 16]

COc1ccc(Oc2ncc3nc(CCc4ccccc4)c(=O)n(C)c3n2)cc1
9.28%: max response [11, 16]
inactive: Potency [1] > 11.4 µM | activity change, negative = inhibition [2] -17.4% | activity change, negative = inhibition [14] 2.43% | activity, negative = inhibition [12] -11.3% | Potency [3] > 9.22 µM | Potency [4] > 46 µM | Potency [5] | Potency [6] | activity change, negative = inhibition [11] -3.44%
8.21%: max response [11, 17]

COc1ccccc1CNc1ncncc1-c1ccc(N(C)C)cc1
-12.6%: max response [11, 16]
inactive: Potency [1] > 11.4 µM | activity change, negative = inhibition [2] -14.4% | activity change, negative = inhibition [14] -2.91% | activity, negative = inhibition [12] -7.61% | Potency [3] > 46 µM | Potency [4] > 46 µM | Potency [8] | outcome [10] | activity change, negative = inhibition [11] 7.79%
-7.14%: max response [11, 17]

COCCn1c(=O)c(-c2ccc(F)cc2)nc2cnc(Oc3ccc(OC)cc3)nc21
-18.1%: max response [11, 16]
-27.4%: max response [11, 17]
inactive: Potency [1] > 11.4 µM | activity change, negative = inhibition [2] -14.8% | activity change, negative = inhibition [14] 0.536% | activity, negative = inhibition [12] -13.7% | Potency [3] > 9.22 µM | Potency [4] > 46 µM | Potency [5] | Potency [13] | activity change, negative = inhibition [11] -18.7%

O=c1c(-c2cc(F)cc(F)c2)nc2cnc(Oc3ccccc3)nc2n1C[C@H]1CCCO1
10.1%: max response [11, 17]
13.2%: max response [11, 16]
inactive: Potency [1] > 11.4 µM | activity change, negative = inhibition [2] -12.8% | activity change, negative = inhibition [14] -1.84% | activity, negative = inhibition [12] -1.6% | Potency [3] > 9.22 µM | Potency [4] > 46 µM | Potency [5] | Potency [13] | Potency [6] | activation [9] 3.51% | activity change, negative = inhibition [11] -6.47%

CN(C)Cc1ccccc1-c1cncnc1NCc1ccccc1
9.37%: max response [11, 16]
inactive: Potency [1] > 11.4 µM | activity change, negative = inhibition [2] 9.42% | activity, negative = inhibition [12] -4.85% | Potency [3] > 46 µM | Potency [4] > 46 µM | Potency [5] | outcome [10] | activity change, negative = inhibition [11] 4.16% | Potency [15]
10.2%: max response [11, 17]

From PubChem BioAssay (NCATS)
